Data on 21 molecules can be found in ChEMBL document CHEMBL3988442, “University of Dundee, Small-Polar-MMV Screening Library” (2021).

The target of the assay is T1, Aspartate--tRNA(Asp/Asn) ligase (Mycobacterium tuberculosis (strain ATCC 25618 / H37Rv)) (UniProt P9WFW3).
T1 sequence (whole entry): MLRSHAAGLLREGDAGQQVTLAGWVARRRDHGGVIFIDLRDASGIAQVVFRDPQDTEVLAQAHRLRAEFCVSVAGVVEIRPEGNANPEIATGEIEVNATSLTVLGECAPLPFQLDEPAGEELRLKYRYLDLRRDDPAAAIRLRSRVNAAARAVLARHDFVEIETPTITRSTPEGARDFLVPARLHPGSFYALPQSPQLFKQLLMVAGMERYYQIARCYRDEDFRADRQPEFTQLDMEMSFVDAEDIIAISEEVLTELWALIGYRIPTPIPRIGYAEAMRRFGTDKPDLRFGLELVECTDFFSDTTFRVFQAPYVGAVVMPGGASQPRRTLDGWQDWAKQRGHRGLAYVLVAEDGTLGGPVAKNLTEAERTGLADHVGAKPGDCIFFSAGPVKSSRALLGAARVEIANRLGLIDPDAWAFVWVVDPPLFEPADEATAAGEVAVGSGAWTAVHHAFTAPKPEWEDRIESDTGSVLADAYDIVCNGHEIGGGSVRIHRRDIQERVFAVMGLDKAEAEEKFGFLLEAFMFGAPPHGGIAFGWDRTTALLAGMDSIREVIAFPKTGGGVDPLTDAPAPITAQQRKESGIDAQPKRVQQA
The assay can be described thus: Assay for Asp RNA synthetase-1 from Mycobacterium tuberculosis. On the set-up: scale not given: in the data most compounds retested in dose-response had high values. It is filed as functional. Particulars: 30 µM.
For `O=C(CCNS(=O)(=O)c1ccc2c(c1)CCCC2)NCc1ccoc1`, the Percent Effect stood at 0.701%.
The value for `CCn1nc(C)c(CCn2ccnc2-c2cc3n(n2)CCCNC3)c1C` was -1.76%; that for `CSC(C)(C)CNC(=O)NC1CCN(C)CC1` was -4.75%.
The value for `N#Cc1ccc(C2CC(=O)Nc3c2cnn3C2CCCC2)cc1` (stereo unspecified) was -5.3%; that for `CCCS(=O)(=O)N1C[C@H]2OC(=O)N(CCc3cccc(Cl)c3)[C@H]2C1` was -4.26%.
Take `Cc1ccsc1CNC(=O)NC1CCCc2c1cnn2CCO` (stereo unspecified): the Percent Effect was -1.99%.
Take `CCc1ncc(C(=O)NCCNC(=O)Cc2ccc(F)cc2)s1`: the Percent Effect is -2.42%.
The value for `O=C(c1ccc2c(c1)CCC2)N1C[C@@H](CN2CCOCC2)[C@@H](CO)C1` was 1.28%; that for `CCn1cc(NC(=O)NC2CCCc3c2cnn3CCO)cn1` (stereo unspecified) was -3.64%.
On to `CSCC(=O)N1CCCC1c1noc(C2CC2)n1` (stereo unspecified), for which the Percent Effect was 0.839%.
The value for `O=C(c1cncc(N2CCC(O)(CO)CC2)n1)N1CCCC1` was -3.27%; that for `CCOc1ncccc1CNC(=O)N1CCCC1c1cc(C)no1` (stereo unspecified) was -2.06%.
`Cn1cccc1C1CCCN1C(=O)NCCCn1cccn1` (stereo unspecified): the Percent Effect is -1%.
Turning to `Cc1cnc(C)c(N2CCN(Cc3ccc(-c4cc[nH]n4)o3)CC2)n1`, the Percent Effect came to 0.816%.
For `CCNC(=O)NC(=O)CSC(C)c1ccccc1F` (stereo unspecified), the Percent Effect amounted to 2.19%.
Regarding `O=C(NCCc1cccc(O)c1)NC1CCN(c2ccccc2)C1=O` (stereo unspecified), the Percent Effect is -2.7%.
The value for `CSC(C)(C)CNC(=O)NC1CCSCC1` was 0.103%.
On to `O=C(O)[C@]12CCCN(Cc3ccncc3)[C@@H]1CCN(c1cnccn1)C2`, for which the Percent Effect stood at 0.862%.
On to `CS(=O)(=O)NCC(=O)NC1CCc2nccn2C1` (stereo unspecified), for which the Percent Effect turned out to be 2.91%.
Turning to `O=C(O)C(c1ccc2c(c1)OCCO2)N1CCCCCC1` (stereo unspecified), the Percent Effect is -3.23%.
The value for `CC(C)(C)N1CC(C(=O)N2CCN(CCn3cccc3)CC2)CC1=O` (stereo unspecified) was 1.18%.
